The values that follow come from PubChem BioAssay AID504832 (National Center for Advancing Translational Sciences (NCATS), 2011).

SMILES strings stand for the structures. Out of some 310,000 compounds screened, about 18,000 (5.8%) were called active. Not shown: some 22% with an inconclusive outcome. For the sample, actives were picked, then their nearest neighbours and some compounds at random. Unmarked numbers belong to inactive results. Calls come from the whole dose curve; as a rule, active = well fitted inhibition curve with a large enough effect; inconclusive = small, poorly fitted or top-dose-only effect, or another doubt; inactive = no such curve, though single readings can be large or run the other way.
% is set by controls: 0 for no effect and ±100 for the full control effect; potency is the fitted concentration of half-maximal effect.

This assay is described as follows: Primary qHTS for delayed death inhibitors of the malarial parasite plastid, 48 hour incubation. Conditions: P. falciparum luciferase growth in erythrocytes; series mostly up to 28.7 µM; activity change, negative = inhibition: at the top concentration. In a few lines: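 Luminescence readout; reporter = integrated firefly luciferase in P. falciparum. RBC culture at 2% hematocrit, 0.1% parasitemia final, 37 C/5% CO2; decreased signal taken as growth inhibition.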
On the technique in general: In qHTS, concentration-response curves come from the screen itself.
In the case of `O=C(O)C1CC=C(Cl)CC1C(=O)NCc1ccccc1` (centres undefined), the “activity change, negative = inhibition” value was 1.48%.

Turning to `Cc1cccc(NC(=O)C(C)SCc2ccccc2)c1` (centres undefined), the “activity change, negative = inhibition” value was 16.4%.

With `CCc1nnc(NC(=O)CSCc2cc(=O)n3cc(C)sc3n2)s1`, the “activity change, negative = inhibition” value is -17.5%.

Regarding `CCCc1cc(=O)n2[nH]c(C)c(-c3ccc(Cl)cc3)c2n1`, the “activity change, negative = inhibition” value was 11.8%.

Consider `C=CCNc1scc(-c2ccccc2)[n+]1CC=C`, for which the Potency was 4.15 µM (active).

In the case of `COc1cccc(CNC(=O)C2CC(=O)N(C3CCCCCCC3)C2)c1` (centres undefined), the “activity change, negative = inhibition” value is -13.4%.

For `CCOC(=O)c1cccc(NS(=O)(=O)c2c(C(=O)N3CCCCCC3)c(C)n(C)c2C)c1`, the “activity change, negative = inhibition” value was -12.8%.

Regarding `CCOc1ccc(N2C(=O)CC(N(O)c3ccccc3)C2=O)cc1` (centres undefined), the “activity change, negative = inhibition” value is 59.6%.

On to `Cc1ccc(F)cc1NC(=O)CSCc1c(C)noc1C`, for which the “activity change, negative = inhibition” value is 1.25%.

With `COC(=O)c1sccc1NC(=O)c1ccc(Cl)cc1`, the “activity change, negative = inhibition” value is 12.9%.

Consider `CC(=O)NC12CC3CC(C1)CC(C(=O)N1CCN(C(=O)c4ccco4)CC1)(C3)C2`, for which the “activity change, negative = inhibition” value was 85.7%.

With `Cc1sc2nc(SCCO)n(-c3ccccc3)c(=O)c2c1C`, the “activity change, negative = inhibition” value was 5.65%.

As for `COc1ccc(CNC(=O)C2CCN(S(C)(=O)=O)CC2)cc1`, the “activity change, negative = inhibition” value was 0%.

`COc1cccc(/C=N/Nc2cc(C)nc(-c3ccccc3O)n2)c1O`: the Potency is 3.7 µM (active).

Turning to `COC(=O)C1=C(c2cccc(OCc3ccccc3)c2)C[C@@H]2CC[C@H]1N2C(=O)NNCc1ccccc1`, the Potency is 8.28 µM (active).

`COC(=O)C1=C(c2ccc(-c3ccccc3)c(F)c2)C[C@@H]2CC[C@H]1N2C(=O)NCc1ccc(F)cc1`: the Potency is 13.1 µM (active).

In the case of `O=C(c1ccc(Cl)cc1)N1N=C(c2ccccn2)CC1(O)C(F)(F)F` (centres undefined), the Potency is 4.65 µM (active).

Turning to `CCC(c1nnc(SCC(=O)NNC(=O)c2ccccc2)n1Cc1ccccc1)N(C)C` (centres undefined), the “activity change, negative = inhibition” value was 2.43%.

With `CN1C(C(=O)NCc2ccco2)CC2Cn3c(nc4ccccc43)C21` (centres undefined), the “activity change, negative = inhibition” value is -29.7%.

As to `O=C(CN1CCCCCC1)N1c2ccccc2Sc2ccc(C(F)(F)F)cc21`, the Potency was 13.1 µM (active).

For the compound `Cc1cc(=O)cc(C)n1-c1ccc(Cl)c(Cl)c1`, the “activity change, negative = inhibition” value is -14.4%.

For the compound `O=C(CN1C(=O)S/C(=C\c2ccccc2Cl)C1=O)NC1C=CS(=O)(=O)C1` (centres undefined), the “activity change, negative = inhibition” value is 1.18%.

For `COc1cccc2cc(C(=O)NCc3ccc(C)cc3)c(=N)oc12`, the “activity change, negative = inhibition” value is 2.8%.

As for `O=C(O)/C=C/c1ccc(OCCCF)cc1`, the “activity change, negative = inhibition” value is 16.3%.

Regarding `CCOc1ccc(OCC(=O)OC(C)C(=O)NC2CCCCC2C)cc1` (centres undefined), the “activity change, negative = inhibition” value was 2.72%.

`CCCCOC(=O)c1[nH]c(C)c(C(=O)OC)c1C`: the “activity change, negative = inhibition” value is -28.2%.

As for `COC(=O)c1c(NC(=O)COc2ccc(Cl)cc2Cl)sc2c1CC(C)(C)NC2(C)C`, the Potency was 8.28 µM (active).

For `COC(=O)C1=C(c2ccccc2OCc2ccccc2)C[C@@H]2CC[C@H]1N2C(=O)NCc1ccc(OC)cc1`, the Potency is 13.1 µM (active).

Take `CS(=O)(=O)N1CCN(C(=O)c2cc3ccccc3oc2=O)CC1`: the “activity change, negative = inhibition” value was -0.673%.

For the compound `CSc1ccc(CCNC(=O)CS(=O)(=O)Cc2nc(-c3ccccc3F)oc2C)cc1`, the “activity change, negative = inhibition” value is 4.97%.

Consider `CCN1C(=O)[C@H]2[C@@H](c3ccc(SC4CCCCC4)c(OC)c3)N[C@@](Cc3ccccc3)(C(=O)OC)[C@H]2C1=O`, for which the Potency is 2.08 µM (active).

As to `Cc1ccc(NC(=O)CN2CCc3ccccc3C2)cc1C`, the “activity change, negative = inhibition” value was 8.17%.

For `CCO[C@H]1OC(C(=O)N2CCOCC2)=C[C@@H](c2ccc3c(c2)OCO3)[C@@H]1CCCO`, the “activity change, negative = inhibition” value is 39.8%.

Regarding `CCN(CC(=O)Nc1cc(Cl)ccc1C)C(=O)CSCc1ccc(C)cc1`, the “activity change, negative = inhibition” value is 0.0039%.

On to `O=C(NCC(c1ccco1)N1CCc2ccccc2C1)c1ccccc1Cl` (centres undefined), for which the “activity change, negative = inhibition” value was -23.2%.

Consider `COC(=O)C1=C(c2ccc(F)cc2F)C[C@@H]2CC[C@H]1N2C(=O)NC1CC1`, for which the “activity change, negative = inhibition” value is 17.9%.

As to `CCCCCCCCn1c2c(c(=N)c3c1CCC3)CCCC2`, the Potency is 0.262 µM (active).

On to `O=C(NCCc1ccccc1)c1ccc2c(c1)N(Cc1ccccc1)CCS2`, for which the “activity change, negative = inhibition” value is -14.5%.

Regarding `CCNC(=O)NC(=O)C(C)OC(=O)c1cc(S(=O)(=O)N2CCCCCC2)ccc1OC` (centres undefined), the “activity change, negative = inhibition” value is 12%.

In the case of `Cc1ccc(Cn2c(SCC(=O)N/N=C/c3ccccc3OCC(=O)O)nc3ccccc32)cc1`, the “activity change, negative = inhibition” value was 7.08%.

Take `COC(=O)C1=C(c2ccc3ccccc3c2)C[C@@H]2CC[C@H]1N2C(=O)NCCO`: the “activity change, negative = inhibition” value is 3.2%.

Regarding `CCc1nc(SCC(=O)Nc2ccccc2OC)n[nH]1`, the “activity change, negative = inhibition” value was 29.7%.

For the compound `Cc1onc(-c2ccccc2)c1C(=O)N1CCOCC1`, the “activity change, negative = inhibition” value is 12.5%.

In the case of `CCOC(=O)N1CCC(c2cc(=O)n(-c3ccccc3)[nH]2)CC1`, the Potency was 9.28 µM (active).

With `COc1cccc(NC(=O)CSc2nnc(-c3cccnc3)o2)c1`, the “activity change, negative = inhibition” value is 27.1%.

With `O=C(NCCc1ccc(Cl)cc1)C1CCCN1C(=O)NCc1ccccc1` (centres undefined), the “activity change, negative = inhibition” value is 8.13%.

Consider `CCSc1nc2sc3c(c2c(=O)n1-c1ccc(C)cc1)CCN(C)C3`, for which the Potency was 2.62 µM (active).

Regarding `O=S(=O)(Nc1cccc(-c2ccc(N3CCOCC3)nn2)c1)c1ccc(Cl)c(Cl)c1`, the “activity change, negative = inhibition” value is 1.25%.

As for `Cc1ccccc1Nc1nnc(SCC(=O)c2cc3ccccc3o2)s1`, the “activity change, negative = inhibition” value is 10.3%.

On to `CCOc1cc2c(cc1OCC)C(C(=O)O)C(c1ccc(OC)c(O)c1)N(C)C2=O` (centres undefined), for which the “activity change, negative = inhibition” value is 8.88%.

For the compound `COc1ccc(CNCCc2c[nH]c3ccccc23)cc1OC`, the “activity change, negative = inhibition” value is -15.4%.

For the compound `C#CCOCCOCCOCCNc1nc(N2CCN(C(=O)CCCCCCCCCCNC(=O)Cn3cc(CCCCCN)nn3)CC2)nc(N2CCN(C(=O)CCCCCCCCCCNC(=O)[C@H](CO)n3cc(CCCSC)nn3)CC2)n1`, the Potency was 2.94 µM (active).

Regarding `O=C(Nc1ccc(OCC(=O)N2CCOCC2)cc1)c1cc(F)c(F)cc1Cl`, the “activity change, negative = inhibition” value was 43.6%.

Consider `COc1cc(CN2CCC(C(N)=O)CC2)ccc1OCc1ccccc1`, for which the “activity change, negative = inhibition” value was 119%.
